Test results from PubChem BioAssay (Tox21).
Inconclusive results are not listed. Where a structure was tested more than once in an assay, its records may differ in their call. Activity calls are given as the source filed them. Unless noted, the call rests on the fitted dose curve; in most records, active means well fitted curve in the direction sought with a large enough effect in the repeat runs; inconclusive means weak or mixed curves; inactive means no such curve, though single readings can be large; an effect the other way counts as inactive or inconclusive.

Tests used:
[1] = qHTS assay to identify small molecule agonists of the estrogen receptor beta (ER-beta) signaling pathway - cell viability counter screen (AID 1259380); further: nearly all actives have a fitted effect of over 30% in size
In short: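 Compounds dissolved in DMSO were pin-transferred onto ER-beta-UAS-bla HEK293T cells that had settled 6 hr, and exposure ran 16 hr at 37C. Following the reporter read, CellTiter-Glo luminescence after 30 min at room temperature indicated cytotoxicity.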

[2] = qHTS assay to identify small molecule antagonists of the estrogen receptor beta (ER-beta) signaling pathway - cell viability counter screen (AID 1259382);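 further: HEK293T cells carrying ER-beta-UAS-bla reporter stimulated with estradiol; series mostly up to about 92 µM; nearly all actives have a fitted effect of over 55% in size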
In short: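 CellTiter-Glo ATP luminescence measured after the LiveBLAzer read in the same wells; ER-beta-UAS-bla HEK293T cells, 16 hr compound treatment with 1nM 17-beta-estradiol agonist at 37C, 5% CO2.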

[3] = target: Estrogen receptor (Homo sapiens) (UniProt P03372); assay: qHTS assay to identify small molecule agonists of the estrogen receptor alpha (ER-alpha) signaling pathway in the presence of an antagonist (AID 1259383; calls by dose curve; further: nearly all actives have a fitted effect of over 15% in size; further: potency means the concentration at half of the fitted maximal effect; on activation: top concentration of the series differs between compounds)
Chain of Estrogen receptor (Homo sapiens) (P03372 whole entry, looked up): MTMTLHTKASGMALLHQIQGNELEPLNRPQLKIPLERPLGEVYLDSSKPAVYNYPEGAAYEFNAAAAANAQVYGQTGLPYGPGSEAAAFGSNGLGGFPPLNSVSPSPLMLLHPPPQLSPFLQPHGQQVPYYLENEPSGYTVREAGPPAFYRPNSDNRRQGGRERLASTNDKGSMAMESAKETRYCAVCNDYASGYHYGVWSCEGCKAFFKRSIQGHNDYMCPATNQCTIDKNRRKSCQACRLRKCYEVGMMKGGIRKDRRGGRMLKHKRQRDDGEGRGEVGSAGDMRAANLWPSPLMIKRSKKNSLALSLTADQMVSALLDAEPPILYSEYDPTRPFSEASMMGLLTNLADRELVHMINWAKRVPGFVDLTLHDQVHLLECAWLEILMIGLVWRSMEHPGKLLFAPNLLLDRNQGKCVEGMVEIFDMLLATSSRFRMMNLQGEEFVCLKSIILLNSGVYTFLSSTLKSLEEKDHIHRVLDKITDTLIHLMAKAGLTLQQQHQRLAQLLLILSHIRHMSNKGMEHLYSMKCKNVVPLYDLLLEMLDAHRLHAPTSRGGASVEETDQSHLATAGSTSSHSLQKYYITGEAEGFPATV
In short: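 Luminescent ERE-luciferase reporter, VM7Luc4E2 cells (endogenous ER-alpha); 10.0nM ICI-182,780 final; 15-point compound titration; 22hr at 37C; ONE-Glo, 30min RT.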

[4] = qHTS assay to identify small molecule agonists of the estrogen receptor alpha (ER-alpha) signaling pathway in the presence of an antagonist - cell viability counter screen (AID 1259386);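 further: series mostly up to about 92 µM; cells exposed to compounds for 22 h at 37 °C before the viability read; nearly all actives have a fitted effect of over 30% in size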
In short: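 Using estrogen-depleted VM7Luc4E2 cells, the 15-concentration compound series was applied together with 10.0nM ICI-182,780 and incubated 22hr at 37C/5% CO2. Cell viability was then scored by CellTiter-Fluor.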

[5] = target: Progesterone receptor (Homo sapiens) (UniProt P06401); assay: qHTS assay to identify small molecule agonists of the progesterone receptor (PR) signaling pathway (AID 1346784; calls by dose curve; further: nearly all actives have a fitted effect of over 30% in size; further: potency means the concentration at half of the fitted maximal effect)
Chain of Progesterone receptor (Homo sapiens) (P06401 whole entry, looked up): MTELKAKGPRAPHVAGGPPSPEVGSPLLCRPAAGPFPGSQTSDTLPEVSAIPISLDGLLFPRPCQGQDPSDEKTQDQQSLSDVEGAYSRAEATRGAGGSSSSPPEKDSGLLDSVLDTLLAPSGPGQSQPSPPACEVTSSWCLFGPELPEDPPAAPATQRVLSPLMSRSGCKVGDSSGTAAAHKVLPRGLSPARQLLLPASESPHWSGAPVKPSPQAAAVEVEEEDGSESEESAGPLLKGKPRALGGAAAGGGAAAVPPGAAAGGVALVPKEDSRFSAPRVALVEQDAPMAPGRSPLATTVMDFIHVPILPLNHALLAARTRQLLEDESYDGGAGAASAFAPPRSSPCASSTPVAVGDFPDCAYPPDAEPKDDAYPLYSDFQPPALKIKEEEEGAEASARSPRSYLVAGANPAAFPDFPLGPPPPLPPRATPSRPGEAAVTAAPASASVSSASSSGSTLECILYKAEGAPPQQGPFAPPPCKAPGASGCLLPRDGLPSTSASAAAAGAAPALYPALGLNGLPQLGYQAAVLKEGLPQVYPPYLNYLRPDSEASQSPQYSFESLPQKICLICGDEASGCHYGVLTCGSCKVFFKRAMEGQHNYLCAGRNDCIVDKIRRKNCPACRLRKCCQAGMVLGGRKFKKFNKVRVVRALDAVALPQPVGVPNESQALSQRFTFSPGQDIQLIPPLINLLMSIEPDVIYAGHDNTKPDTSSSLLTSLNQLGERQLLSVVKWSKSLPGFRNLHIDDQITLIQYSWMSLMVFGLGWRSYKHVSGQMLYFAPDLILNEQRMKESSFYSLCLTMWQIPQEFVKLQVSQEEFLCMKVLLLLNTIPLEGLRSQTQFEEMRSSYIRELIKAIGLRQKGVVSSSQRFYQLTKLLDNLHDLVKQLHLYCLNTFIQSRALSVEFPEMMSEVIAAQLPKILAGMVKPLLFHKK
In short: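 Using charcoal-stripped serum (2%) to limit endogenous steroids, PR-UAS-bla HEK 293T cells received compounds for 16 hr at 37C after 6 hr plating; beta-lactamase FRET fluorescence was recorded following 2 hr substrate loading at room temperature.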

[6] = target: Progesterone receptor (Homo sapiens) (UniProt P06401); assay: qHTS assay to identify small molecule antagonists of the progesterone receptor (PR) signaling pathway (AID 1346795; active means well fitted inhibition curve with a large enough effect in the signal ratio in the repeat runs, not every such curve was filed as active; the % refers to the signal ratio; further: potency means the concentration at half of the fitted maximal effect)
In short: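 Inhibition of R5020-induced (1 nM final) beta-lactamase reporter signal in PR-UAS-bla HEK293T cells was scored by FRET fluorescence after overnight (16 hr) compound treatment.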

[7] = qHTS assay to identify small molecule antagonists of the progesterone receptor (PR) signaling pathway - cell viability counter screen (AID 1346798); further: series mostly up to about 92 µM; nearly all actives have a fitted effect of over 50% in size
In short: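 ATP content as viability readout: CellTiter-Glo luminescence, 30 min room temperature, in PR-UAS-bla HEK293T cells after 16 hr compound/R5020 treatment at 37C and 5% CO2.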

[8] = qHTS assay to identify small molecule agonists of the progesterone receptor (PR) signaling pathway - cell viability counter screen (AID 1346799; calls by dose curve; further: nearly all actives have a fitted effect of over 45% in size)
In short: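 Cytotoxicity in PR-bla HEK293T cells: 16 h compound, 37C; CellTiter-Glo added post-FRET read; luminescence after 30 min RT.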

[9] = qHTS assay to identify small molecule antagonists of the TGF-beta/Smad signaling pathway - cell viability counter screen (AID 1346824); further: nearly all actives have a fitted effect of over 50% in size
In short: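 SBE-bla HEK 293T cells, incubated overnight, then compound plus 0.25 ng/mL TGF-beta1 (stock added) for 5 hr at 37 C. Viability was read in the same wells by CellTiter-Glo luminescence after 30 min at room temperature.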

[10] = qHTS assay to identify small molecule agonists of the TGF-beta/Smad signaling pathway - cell viability counter screen (AID 1346829); further: top concentration of the series differs between compounds; nearly all actives have a fitted effect of over 45% in size
In short: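 Tox21 qHTS format: SBE-bla HEK 293T cells treated with DMSO-dissolved compounds for 5 hr; CellTiter-Glo luminescence after 30 min at room temperature.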

[11] = qHTS assay to identify small molecule agonists of the TGF-beta/Smad signaling pathway (AID 1346859; active means well fitted activation curve with a large enough effect in the signal ratio in the repeat runs, not every such curve was filed as active; the % refers to the signal ratio; further: series mostly up to about 77 µM)
In short: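 Stable Smad binding element-beta-lactamase HEK 293T cells; 5 hr compound exposure at 37 C under 5% CO2; 2 hr room-temperature substrate step; fluorescence excited at 405 nm, collected at 460 nm and 530 nm.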

[12] = Human pregnane X receptor (PXR) small molecule agonists, qHTS cell viability counter screen (AID 1346977); further: nearly all actives have a fitted effect of over 50% in size
In short: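 Readout is CellTiter-Fluor fluorescence from PXR-Luc HepG2 cells. Plated cells rested 5hr, then were treated with compounds for 24hr at 37C and 5% CO2, with reagent present during the last hour.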

[13] = Caspase-3/7 induction in HepG2 cells by small molecules, qHTS assay (AID 1346978); further: nearly all actives have a fitted effect of over 15% in size
In short: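 Wild-type HepG2 cells, 2,000/well, settled 5 hr at 37 C and 5% CO2, then compound-treated for 17 hr; caspase-3/7 activity read by luminescent Caspase-Glo 3/7 after 30 min at room temperature.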

[14] = Caspase-3/7 induction in CHO-K1 cells by small molecules, qHTS cell viability counter screen (AID 1346979); further: nearly all actives have a fitted effect of over 35% in size
In short: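 To flag cytotoxic compounds, treated CHO-K1 wild-type cells were given CellTiter-Fluor at 16hr and read fluorescently after 1hr at 37C; the caspase-3/7 luminescence was measured in these same wells.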

[15] = Caspase-3/7 induction in CHO-K1 cells by small molecules, qHTS assay (AID 1346980); further: nearly all actives have a fitted effect of over 15% in size
In short: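 Wild-type CHO-K1 cells exposed to compounds for 17hr at 37 C, 5% CO2. Caspase-3/7 activity then measured by Caspase-Glo 3/7 luminescence after 30min at room temperature.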

[16] = qHTS assay to identify small molecule agonists or antagonists of the thyroid stimulating hormone receptor (TSHR) signaling pathway - wild type cell line counter screen (AID 1259384; calls by dose curve)
In short: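 Wild-type Hek293 cells, 800/well, 18 h at 37C, then compound with Ro20-1724 for 30 min RT. cAMP by HTRF (cAMP-d2/anti-cAMP cryptate), 1 h RT, fluorescence read. 15 concentrations, triplicates.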

[17] = target: Thyrotropin receptor (Homo sapiens) (UniProt P16473); assay: qHTS assay to identify small molecule antagonists of the thyroid stimulating hormone receptor (TSHR) signaling pathway (AID 1259385; calls by dose curve; further: nearly all actives have a fitted effect of over 20% in size)
Chain of Thyrotropin receptor (Homo sapiens) (P16473 whole entry, looked up): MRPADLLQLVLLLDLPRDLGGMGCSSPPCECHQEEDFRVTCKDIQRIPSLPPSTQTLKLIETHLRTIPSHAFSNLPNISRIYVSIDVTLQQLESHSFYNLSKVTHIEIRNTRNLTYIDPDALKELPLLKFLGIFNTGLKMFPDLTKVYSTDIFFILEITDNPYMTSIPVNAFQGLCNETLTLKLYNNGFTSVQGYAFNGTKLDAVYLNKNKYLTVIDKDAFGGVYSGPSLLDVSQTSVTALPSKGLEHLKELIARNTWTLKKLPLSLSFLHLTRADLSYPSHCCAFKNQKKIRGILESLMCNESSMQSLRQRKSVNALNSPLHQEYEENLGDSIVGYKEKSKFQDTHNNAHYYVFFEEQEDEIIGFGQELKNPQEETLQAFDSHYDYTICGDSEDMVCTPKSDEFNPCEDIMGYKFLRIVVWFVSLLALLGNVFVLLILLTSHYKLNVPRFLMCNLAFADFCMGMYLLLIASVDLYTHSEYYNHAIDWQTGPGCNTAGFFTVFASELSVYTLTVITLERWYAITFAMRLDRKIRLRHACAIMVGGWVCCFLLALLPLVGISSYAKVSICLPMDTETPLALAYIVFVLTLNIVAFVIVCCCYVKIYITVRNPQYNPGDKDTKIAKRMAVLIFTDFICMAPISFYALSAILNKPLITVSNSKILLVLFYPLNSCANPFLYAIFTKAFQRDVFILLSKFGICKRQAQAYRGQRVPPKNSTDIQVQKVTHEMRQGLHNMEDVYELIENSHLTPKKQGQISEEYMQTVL
In short: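 TSHR-HEK293 cells (800/well) plated 18 h, then compounds with Ro20-1724 and TSH at 1.5 ng/mL final, 30 min at room temperature. cAMP quantified by HTRF (cAMP-d2/anti-cAMP-cryptate, 1 h); 15 concentrations in triplicate.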

[18] = target: Thyrotropin-releasing hormone receptor (Homo sapiens) (UniProt P34981); assay: qHTS assay to identify small molecule antagonists of the thyrotropin-releasing hormone receptor (TRHR) signaling pathway (AID 1346877; active means well fitted inhibition curve with a large enough effect in the repeat runs, not every such curve was filed as active; further: series mostly up to about 51 µM)
Chain of Thyrotropin-releasing hormone receptor (Homo sapiens) (P34981 whole entry, looked up): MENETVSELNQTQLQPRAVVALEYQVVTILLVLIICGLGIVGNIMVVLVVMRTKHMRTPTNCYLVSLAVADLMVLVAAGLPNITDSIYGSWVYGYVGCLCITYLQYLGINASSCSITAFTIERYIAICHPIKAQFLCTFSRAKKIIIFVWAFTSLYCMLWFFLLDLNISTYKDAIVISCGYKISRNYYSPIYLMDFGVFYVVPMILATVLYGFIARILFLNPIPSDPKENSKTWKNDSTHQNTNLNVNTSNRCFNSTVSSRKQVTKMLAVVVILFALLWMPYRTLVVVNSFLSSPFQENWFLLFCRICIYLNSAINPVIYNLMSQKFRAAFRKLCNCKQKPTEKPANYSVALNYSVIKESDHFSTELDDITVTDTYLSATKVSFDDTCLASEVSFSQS
In short: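 Calcium signal in dye-loaded TRHR/HEK293 cells; compounds added 5 min before TRH (1 nM final); fluorescence monitored 3 min at 1 s steps.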

[19] = target: Thyrotropin-releasing hormone receptor (Homo sapiens) (UniProt P34981); assay: qHTS assay to identify small molecule agonists of the thyrotropin-releasing hormone receptor (TRHR) signaling pathway (AID 1346891; calls by dose curve;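 further: HEK293 cells expressing TRHR with calcium dye readout; series mostly up to about 58 µM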)
In short: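 In 1536-format, 1500 TRHR-Hek293 cells per well grew 18 h, took up calcium dye for 2 h at 37 °C, received compound, and were read kinetically; 15-point titrations, triplicates.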

Measured: Potency

Cc1cccc(O)c1
not listed: [16] | [17] | [18] | [19]
inactive: all other assays above

OCC(CO)(CBr)CBr
not listed: [3] | [14]
inactive: all other assays above

CCCCCCOCCO
not listed: [14] | [16] | [17] | [18] | [19]
inactive: all other assays above

O=C(O)CCCC[C@@H]1SC[C@@H]2NC(=O)N[C@@H]21
not listed: [5] | [6] | [14] | [17] | [18] | [19]
inactive: all other assays above

CCCCCC/C(C=O)=C\c1ccccc1
not listed: [3]
inactive: all other assays above

O=C=NCCCCCCN=C=O
not listed: [14] | [16] | [17]
inactive: all other assays above

Fc1ccc(Br)cc1
61.8 µM (active) and inactive: [3]
not listed: [16] | [17]
inactive: all other assays above

O=c1[nH]nnc2ccccc12
not listed: [3] | [18] | [19]
inactive: all other assays above

CCCCCCCC(=O)OC
not listed: [16]
inactive: all other assays above

CC(C)(C)[C@@H](O)[C@@H](Cc1ccc(Cl)cc1)n1cncn1
active: [6] 48.2 µM
not listed: [3]
inactive: all other assays above

c1ccc2scnc2c1
not listed: [16] | [18] | [19]
inactive: all other assays above

CCCCCC1=CCCC1=O
not listed: [16]
inactive: all other assays above

CCc1ccc(CCOc2ccc(CC3SC(=O)NC3=O)cc2)nc1 (stereo not given)
not listed: [6] | [7] | [11] | [16] | [17]
inactive: all other assays above

CCOC(=O)NNc1nncc2ccccc12
not listed: [14] | [17] | [18] | [19]
inactive: all other assays above

CC(=O)Nc1ccccc1
not listed: [14] | [16]
inactive: all other assays above

OC[C@H]1O[C@@](CO)(O[C@H]2O[C@H](CO)[C@@H](O)[C@H](O)[C@H]2O)[C@@H](O)[C@@H]1O
not listed: [16] | [17]
inactive: all other assays above

CC(=O)Nc1cccc(O)c1
24.2 µM (active) and inactive: [5]
not listed: [16] | [18] | [19]
inactive: all other assays above
